# Screening results from PubChem.
# CHX counter: counter-screen for Shiga toxin inhibitors: cycloheximide protein synthesis inhibition. cell reporter, cycloheximide protein synthesis inhibition counterscreen. hit rate 12% among 300,000. max response, %; in the data active = max response mostly above about 13%, no sharp cut-off; inactive = mostly below about 14%; also: read at 38.3 µM for the half of the compounds with a filed dose; 0% is about no effect
# Sm TGR inh: inhibitors of Schistosoma mansoni thioredoxin glutathione reductase; Q962Y6; purified TGR, DTNB reduction, TNB absorbance 405 nm; Potency, µM (highest dose often 114 µM), for the others: at the top dose activity change, negative = inhibition, usual class: inhibitors; hit rate 3% among 360,000; active = well fitted inhibition curve with a large enough effect; inconclusive = small, poorly fitted or top-dose-only effect; inactive = no such curve, though single readings can be large or run the other way; also: potency is read from the fitted curve at half-maximal effect; % is scaled to controls: 0 for no effect and ±100 for the full control effect; nearly all actives have a fitted effect of over 60% in size
#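 TGR 20 nM + NADPH 100 uM (dispensed conc.), cpd preinc 15 min RT; start with NADPH (500 uM addition) then DTNB (15 mM addition). Kinetic TNB absorbance, 405 nm filter. Four-parameter Hill fit across titration.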
# FMDV inh: antivirals against foot and mouth disease virus; FMDV antiviral cell-based qHTS; Potency, µM (doses to about 57.9 µM), for inactives: at the top dose activity change, negative = inhibition, most hits filed as inhibitors; hit rate 1.2% among 410,000; AID 1159524; calls by dose curve; tested in HEK293T cells; also: read-out not given here; potency is read from the fitted curve at half-maximal effect; % is scaled to controls: 0 for no effect and ±100 for the full control effect; nearly all actives have a fitted effect of over 45% in size
# Shiga toxin inh: blocks Shiga toxin action in Vero cells | Vero cells, Shiga toxin protein synthesis inhibition reporter | inhibition, % at 38.7 µM | hit rate 9.2% among 290,000 | AID 2315; in the data active = inhibition mostly above about 28%, no sharp cut-off; inactive = mostly below about 43%; also: 0% is about no effect
# * hit, by the source's call; i = inactive; ? = inconclusive; · = no result given. Sampled rows, rich in hits. Any-hit rate of the full collection: about 12%.
SMILES,CHX counter,Sm TGR inh,FMDV inh,Shiga toxin inh
COc1ccc(CNC(=O)c2onc(C)c2Cl)cc1,-2,-7%,-3%,20
Cc1cccc(N2CCN(C(=O)c3ccc4c(c3)NC(=O)C(CSCc3ccc(F)cc3)N4)CC2C)c1 (stereo not given),-4,-15%,·,-5
COc1ccc(C=NNC(=O)CCCC(=O)NN=Cc2ccc(OC)c(O)c2)cc1O,·,·,-15%,·
COc1ccc(-c2nc3cc(C(C)C)ccc3o2)cc1NC(=O)c1ccccc1[N+](=O)[O-],·,3%,48%,·
CCCn1cnc2cc(NCc3ccccc3OCC)ccc21,·,-8%,-11%,·
Cc1cc(O)c(C(c2ccccc2Cl)N2CCN(c3ccccc3)CC2)c(=O)n1Cc1ccco1 (stereo not given),·,2.8µM*,?,·
CCCCn1cnc2c(cnn2-c2ccc(F)cc2)c1=O,27*,3%,16%,120*
Cc1cc(=O)nc2c3ccccc3n(CC(=O)NCCC3=CCCCC3)n12,40*,-8%,-13%,115
Cc1nc2ccccc2n1S(=O)(=O)c1ccc(S(=O)(=O)N2CCCCCC2)cc1,3,14%,13%,28
Cc1ccc(NC(=O)CCS(=O)(=O)c2cccc3nonc23)c(Br)c1,13,32µM*,29%,-2
CCCCCNCc1ccc(Cl)cc1,17,4%,-6%,25
Cc1cc(C)c(C#N)c(Cl)n1,5,8%,0%,-7
O=[N+]([O-])c1cc(Cl)ccc1NCCc1ccccn1,18*,-14%,4%,57*
N#Cc1cc([N+](=O)[O-])ccc1N1CCN(c2ccccc2O)CC1,43*,1%,-26%,71*
COc1ccccc1-n1c(O)c(/C=N/NC(=S)Nc2ccccc2)c(=O)[nH]c1=S,22*,11µM*,24%,32
COc1ccc(C(=O)NCCC2=CCCCC2)cc1,31*,1%,13µM*,51
O=C(NC(=S)N1CCN(c2ccc(F)cc2)CC1)c1cccs1,3,-2%,-9%,-2
N/C(=N\OC(=O)c1cccc(Cn2cc(C(F)(F)F)ccc2=O)c1)c1ccccc1,32*,-3%,1%,41*
COc1ccccc1-c1cc(C(=O)NCc2cccs2)no1,12,9%,36%,28
Fc1cccc(/C=N/Nc2nncc3ccccc23)c1,57*,?,-6%,85*
COc1cc(C2C(=O)N(C3CCCCC3)CC(=O)N2Cc2ccc(C)cc2)ccc1OC(C)C (stereo not given),·,-1%,-17%,·
CC(C)(C)c1nc2c(C#N)c(-c3ccc(Cl)cc3)ccn2n1,25*,1%,?,57
Cc1ccc2nc(-c3cccnc3SCC(=O)N3c4ccccc4CC3C)[nH]c2c1 (stereo not given),31*,-1%,?,136*
O=C(Nc1ccc(Cl)c(S(=O)(=O)N2CCOCC2)c1)c1ccccn1,1,9%,-19%,23
CCCNC(=O)Nc1ccc(NC(C)=O)cc1,-4,-1%,1%,-3
SMILES,CHX counter,Sm TGR inh,FMDV inh,Shiga toxin inh
O=C(COc1ccccc1-c1ccccc1)NCc1ccco1,8,?,-3%,7
CC(C)(C)c1ccc(NC(=O)CSc2nnc(-c3n[nH]c4ccccc34)o2)cc1,26,2%,?,37*
O=C(NCCc1ccc(F)cc1)c1coc(=O)c(Br)c1,14,-14%,35µM*,32
COc1ccc(-n2c(C)cc(C(=O)CN3C(=O)NC4(CCCc5sccc54)C3=O)c2C)cc1 (stereo not given),3,-6%,-9%,-7
COc1ccc(C(=O)NCC(=O)N/N=C/C(C)=C/c2ccco2)cc1OC,1,?,-22%,15
Cc1nn(C)cc1/C=C/C(=O)c1ccccc1,28*,-21%,55%,65*
O=C(N/N=C/c1c(O)n(CCc2ccc(F)cc2)c(=O)[nH]c1=O)c1ccccc1,14*,?,5%,53*
CC(/C=N/NC(=O)Cc1cccn1C)=C\c1ccco1,12,25µM*,16%,13
Cn1c(=O)c2c(nc(N/N=C/c3cccnc3)n2Cc2ccc(F)cc2)n(C)c1=O,-3,2%,-18%,-8
Cc1ccc(CCNC(=O)c2ccc3c(c2)N(Cc2ccccc2F)C(=O)c2ccccc2S3=O)cc1 (stereo not given),·,11%,-20%,·
COC(=O)Cc1ccc2c3ccccc3n(C)c2c1,25*,-13%,·,18
CCOc1ccc(CNC(=O)C2=Cc3cccc(OC)c3OC2)cc1,·,-7%,0%,·
O=C(Cn1c(O)c(/C=C2\C=Nc3ccccc32)sc1=O)Nc1ccc2c(c1)OCO2,29*,1%,·,-7
CSc1cccc(NC(=O)CC(c2ccc(F)cc2)N2Cc3ccccc3C2=O)c1 (stereo not given),·,-1%,?,·
C/C(=N\NC(=O)C1CC1)c1ccc(Cl)c(Cl)c1,4,3%,49%,-15
CN(Cc1ccon1)C(=O)CC1C(=O)NCCN1Cc1cccc(Oc2ccccc2)c1 (stereo not given),-2,?,-22%,-14
O=C(COC(=O)c1cccs1)Nc1nc(-c2ccccc2)cs1,1,?,31%,22
COCCn1c(=O)[nH]c(=O)c2c1nc(-c1ccc(-c3ccc(Cl)cc3[N+](=O)[O-])o1)n2Cc1ccccc1,-2,50µM*,?,-3
Cn1c2ccccc2c2nnc(SCCN3CCOCC3)nc21,16*,-10%,15%,30
COc1ccc(Cc2nnc(NC(C)=O)s2)cc1,11,0%,5%,29
CCC(CC)C1C(C#N)=C(N)Oc2cc(C)oc(=O)c21 (stereo not given),1,0%,·,-13
CCOC(=O)C(C)Sc1nc(-c2cccs2)ccc1C#N (stereo not given),25*,?,-7%,104
CCc1ccccc1NC(=O)Cn1c(=O)n(CCCCCC(=O)NCc2ccc(C)cc2)c(=O)c2sccc21,·,-1%,-12%,·
CC(C)c1onc(C(=O)NCc2cccs2)c1[N+](=O)[O-],17,?,0%,-5
CCOC(=O)c1c(NC(=O)CSc2nccn2C)sc(C(=O)NC)c1C,·,-16%,-7%,·
SMILES,CHX counter,Sm TGR inh,FMDV inh,Shiga toxin inh
O=C(c1ccccc1)c1cnc[nH]1,13*,0%,-1%,20
C/C(=N\NC(=O)c1ccc(C)cc1)c1c(C)[nH]n(-c2ccccc2)c1=O,30*,0%,17%,99
Cc1ccc(NC(=O)c2sc3nc(N4CCOCC4)c4c(c3c2N)CCCC4)cc1,·,·,9%,·
Oc1sc(C=Nc2ccccc2)c2ccccc12,68*,-1%,54%,80*
O=C(CSc1c2c(nc3ccccc13)CCC2)Nc1ccc(F)cc1,·,0%,-19%,·
COc1ccc2c(Sc3ccccc3)c(C(=O)NCCN(C)C)[nH]c2c1,·,40µM*,16%,·
C=CCOc1ccc(/C(O)=C2\C(=O)C(=O)N(CCN(C)C)C2c2cccs2)cc1 (stereo not given),40,?,27%,62*
CCOC(=O)c1cc(S(=O)(=O)Nc2ccc(OC)c(Cl)c2)[nH]n1,·,1%,0%,·
